Reference: PMC4336329 (PLoS ONE, 2015)
Out of some 310,000 compounds screened, about 14,000 (4.5%) showed an effect of 50% or more. The effect is printed as a negative number. The list comes from a sample in which strong results are over-represented; it also holds similar structures and randomly drawn compounds.

Biological target: human ether-à-go-go-related gene (hERG) potassium channel (human, UniProt Q12809)
Assay: primary screen, population patch clamp on CHO cells stably expressing hERG; higher = less effect of the substance
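Also: peak tail current of the secondary pulse compared with the same well before compound.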

Chain of human ether-à-go-go-related gene (hERG) potassium channel (Q12809 whole entry, looked up): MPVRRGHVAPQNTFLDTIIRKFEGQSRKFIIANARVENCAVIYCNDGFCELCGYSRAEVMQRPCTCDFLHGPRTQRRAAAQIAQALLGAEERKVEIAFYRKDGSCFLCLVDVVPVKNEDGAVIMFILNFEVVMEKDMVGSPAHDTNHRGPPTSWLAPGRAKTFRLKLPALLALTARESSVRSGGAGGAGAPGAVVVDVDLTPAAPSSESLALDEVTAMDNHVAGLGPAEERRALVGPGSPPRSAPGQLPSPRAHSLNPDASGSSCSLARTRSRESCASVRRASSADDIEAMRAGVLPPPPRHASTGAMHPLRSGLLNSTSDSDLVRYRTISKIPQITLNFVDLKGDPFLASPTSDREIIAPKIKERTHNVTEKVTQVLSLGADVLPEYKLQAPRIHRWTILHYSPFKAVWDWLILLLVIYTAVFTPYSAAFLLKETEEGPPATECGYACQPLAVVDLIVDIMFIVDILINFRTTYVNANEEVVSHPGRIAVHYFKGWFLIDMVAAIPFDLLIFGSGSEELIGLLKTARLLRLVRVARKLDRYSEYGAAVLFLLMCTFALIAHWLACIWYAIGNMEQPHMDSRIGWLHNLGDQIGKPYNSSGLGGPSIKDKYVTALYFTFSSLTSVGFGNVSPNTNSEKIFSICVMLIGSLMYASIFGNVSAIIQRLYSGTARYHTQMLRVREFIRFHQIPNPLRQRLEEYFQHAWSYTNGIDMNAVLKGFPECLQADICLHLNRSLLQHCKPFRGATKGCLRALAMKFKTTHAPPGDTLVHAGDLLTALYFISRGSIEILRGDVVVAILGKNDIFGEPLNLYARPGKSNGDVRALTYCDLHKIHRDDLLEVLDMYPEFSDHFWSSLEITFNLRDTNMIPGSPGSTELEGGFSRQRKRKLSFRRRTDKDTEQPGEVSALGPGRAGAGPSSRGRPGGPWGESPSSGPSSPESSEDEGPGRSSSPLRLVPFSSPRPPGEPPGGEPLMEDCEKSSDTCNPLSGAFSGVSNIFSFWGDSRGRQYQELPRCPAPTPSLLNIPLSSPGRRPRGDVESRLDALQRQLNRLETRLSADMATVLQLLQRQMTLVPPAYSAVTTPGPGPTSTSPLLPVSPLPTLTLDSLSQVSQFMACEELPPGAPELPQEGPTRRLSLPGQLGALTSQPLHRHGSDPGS

Structure (SMILES) | hERG current change (%, negative = inhibition) at 10uM [%]
Cc1ccc(S(=O)(=O)C2(C(=O)N3CCN(c4cc(C)ccc4C)CC3)CC2)cc1 | -15.2
COc1cc(Cl)c(C)cc1Nc1ncccn1 | 4.73
O=C(CN1C(=O)NC2(CCCCC2)C1=O)N1CCN(S(=O)(=O)c2ccccc2)CC1 | 13.8
Cc1cccn2c(=O)c3cc(C(=O)NC4CCCCC4)c(=N)n(Cc4ccccc4)c3nc12 | -74.6
COc1ccc(S(=O)(=O)N2CCN(Cc3cc(=O)n4ccccc4n3)CC2)cc1 | -31.4
COCc1c(C(=O)N2CCN(Cc3c(F)cccc3Cl)CC2)oc2ccccc12 | -12.2
OC(c1ccc2c(c1)OCO2)c1nccc2ccccc12 (stereo not shown) | -1.04
CCOC(=O)C1CCN(CCCSc2ccc(C)cc2)CC1.Cl | -71
CCCCc1c(O)nc(SCC(=O)N2CCOCC2)n(-c2ccccc2OC)c1=O | 7.27
O=C(CNC(=O)N1CC(=O)Nc2ccccc21)Nc1nccs1 | 12
O=C(CC1N=C2c3ccccc3N=C(SCc3ccccc3Cl)N2C1=O)NCc1ccco1 (stereo not shown) | -47
CCOC(=O)N1CCN(c2nc3ccccc3nc2C(C#N)C(=O)NCCc2ccccc2)CC1 (stereo not shown) | 7.98
CCOC(=O)c1c(C)n(-c2ccc(F)cc2)c2ccc(O)cc12 | 16.4
COc1ccc(C(CCN2CCN(c3ccccc3)CC2)c2c(O)cc(OC)cc2OC)cc1 (stereo not shown) | -30.5
CCCCN(C)C(=O)c1nc2ccccn2c1CN1CCN(C/C=C/c2ccccc2)CC1 | -83.9
COc1ccc(CCNC(=O)CCCn2c(SCC#N)nc3ccccc3c2=O)cc1OC | -12.7
Cc1cccc(N2CCC(N3CCN(C4CCCCC4)C(CCO)C3)CC2)c1C (stereo not shown) | -42.7
COc1ccccc1Nc1nc(N)nc(CN2CCN(Cc3ccccc3)CC2)n1 | -73.2
CCn1c(SCc2nc(-c3ccc(OC)c(OC)c3)no2)nnc1-c1cccs1 | -40.1
CC1=C(C(=O)OCC(Br)(Br)Br)C(c2cccc([N+](=O)[O-])c2)NC(=O)N1CCCC(=O)O (stereo not shown) | -3.03
CC(=O)Nc1sc2c(c1C(N)=O)CCN(Cc1ccccc1)C2.Cl | -23.3
O=C(Nc1cccnc1)c1cccnc1Cl | 4.09

Structure (SMILES) | hERG current change (%, negative = inhibition) at 10uM [%]
O=C(NCc1ccco1)/C(=C\c1ccco1)NC(=O)c1cccs1 | -14.8
CCOC(=O)c1sc(NC(=O)CN2CCN(c3ccc(OC)cc3)CC2)nc1C | -20.6
Cc1cc(C(=O)CN2C(=O)NC3(CCCCC3)C2=O)c(C)n1-c1ccc2c(c1)OCO2 | -56.4
CC(C)CNC(=O)C1Nc2ccccc2C2C=CCC12 (stereo not shown) | -6.43
CCOC(=O)c1ccc(N=c2sc(C(=O)OC)cc(=O)n2Cc2ccco2)cc1 | 13.7
O=C(/C=C/c1ccccc1)N1CCCN(C(=O)/C=C/c2ccccc2)CC1 | -68.5
CCNc1nc(NC(C)CC)nc(ON=C(C)C)n1 (stereo not shown) | -2.23
CC(C)c1cc(C(=O)N2CCCC(C(=O)c3ccc4ccccc4c3)C2)on1 (stereo not shown) | -21.8
Cc1cc(C)c(OCCCCN2CCNCC2)c(C)c1.O=C(O)C(=O)O | 9.44
CCN1CCN(c2cc(C)c3cc(NC(=S)N(C)Cc4ccccc4)ccc3n2)CC1 | -77.7
O=C(CN1CCN(C(=O)c2ccco2)CC1)Nc1ccc(Cl)c(C(F)(F)F)c1 | -67.1
O=C(Cc1ccc(F)cc1)N/N=C/c1ccncc1 | -8.56
Cc1ccc(CCn2c3c(c4ccccc42)CN(C)CC3)cn1 | -3.74
CN(Cc1c(C(=O)N/N=C/c2cccc(O)c2)nnn1-c1nonc1N)C1CCCCC1 | -2.25
COc1ccc(CN2CCCC(C(=O)N3CCc4ccccc4C3)C2)cc1OC (stereo not shown) | -62
COc1ccc(C(=O)C2CCCN(C(=O)c3ccoc3C)C2)cc1F (stereo not shown) | -6.04
CCCCn1nc(C(=O)Nc2cccc(C(=O)NC3CC3)c2)c2ccccc2c1=O | -82.6
Cl.N=c1n(CCCOc2ccc(Br)cc2)c2ccccc2n1CC(N)=O | -44.7
COc1ccc(-c2[nH]ncc2CN(CCO)Cc2cccs2)c(F)c1 | 4.65
Cl.OCCNc1nc2ccccc2n1CCN1CCCCC1 | -30.4
Cn1cnc2c1c(=O)n(Cc1c(Cl)cccc1Cl)c(=O)n2C | -3.36
